MITF inh: MITF inhibitors, primary screen, biochemical, AlphaScreen, human | AlphaScreen MITF homodimerization, bead proximity signal | Microphthalmia-associated transcription factor (Homo sapiens), O75030 | 0.91% of 650,000 active | inhibition, % at 2.6 µM; in the data active = inhibition above about 50%;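 also: 0% = vehicle wells with protein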
TEAD-YAP inh: TEAD-YAP interaction inhibition, primary screen, TEAD-YAP interaction inhibitor project, luminescence, HEK-TIYL cells; 1.4% of 640,000 active; TEAD-Gal4/YAP UAS-luciferase luminescence; inhibition, % at 9.12 µM; in the data active = inhibition above about 32%;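 also: 0% = median of test compound wells and 100% = reference inhibitor wells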
GPR151 ag: activators of human GPR151, primary screen, cell-based, PathHunter beta-arrestin, luminescence; activation, % at 11.2 µM; G-protein coupled receptor 151 (Homo sapiens), Q8TDV0; 1% of 650,000 active; PathHunter beta-arrestin GPR151 cells; AID 1508602, 2020; in the data active = activation above about 4.9%;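 also: 0% = median of compound wells and 100% = cells with positive control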
Target sequence (Q8TDV0 whole entry, looked up): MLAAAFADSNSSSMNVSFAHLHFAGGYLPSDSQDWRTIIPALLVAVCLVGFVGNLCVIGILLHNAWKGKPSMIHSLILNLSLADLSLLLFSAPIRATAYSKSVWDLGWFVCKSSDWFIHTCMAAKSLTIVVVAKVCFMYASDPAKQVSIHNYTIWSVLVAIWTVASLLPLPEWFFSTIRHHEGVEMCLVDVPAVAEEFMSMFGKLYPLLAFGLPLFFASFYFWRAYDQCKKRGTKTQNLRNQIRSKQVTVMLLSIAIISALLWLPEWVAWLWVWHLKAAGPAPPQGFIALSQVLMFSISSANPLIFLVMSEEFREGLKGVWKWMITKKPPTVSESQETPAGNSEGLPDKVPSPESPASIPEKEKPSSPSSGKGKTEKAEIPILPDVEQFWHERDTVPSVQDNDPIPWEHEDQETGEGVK
FBW7 act: FBW7 E3 ligase activators, primary screen, biochemical, AlphaScreen, human; AlphaScreen FBW7–phospho-cyclin E peptide binding, activator screen; normalized activity (activation), % at 26.1 µM; AID 1259310, 2017; 0.13% of 650,000 active; F-box/WD repeat-containing protein 7 (Homo sapiens), Q969H0; in the data active = normalized activity above about 1.9%;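 also: purified mutant Fbw7 with reduced substrate affinity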
MITF inh conf: MITF inhibitors, retest of hits, confirmation, biochemical, AlphaScreen, triplicate; 16% of 4,700 active; inhibition, % at 2.6 µM; AlphaScreen MITF homodimerization, biotin/His-MITF beads; shares compounds with MITF inh;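 active = inhibition above a cutoff derived from the DMSO control wells, cut at about 28% in these data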;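 also: 0% = MITF dimer wells with DMSO only; inhibitors lower the bead chemiluminescence by keeping MITF from dimerizing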
AS interf DR: AlphaScreen optical interference compounds, dose response, counter-screen, biochemical, HTS; AlphaScreen optical interference counterscreen, cell-free; AID 1259373, 2018; 6% of 480 active; shares compounds with MITF inh; IC50, µM; call rule not given here
AS interf ctr: AlphaScreen optical interference compounds, counter-screen for MITF inhibitor project, biochemical, triplicate. shares compounds with MITF inh. LysRS AlphaScreen counterscreen, signal interference. AID 1259376, 2018. 7.6% of 4,700 active. inhibition, % at 2.6 µM;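 active = inhibition above a cutoff derived from the DMSO control wells, cut at about 30% in these data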
* = called active by the depositor; . = no result shown. In the library only some 3.5% were active in any assay of this set; here they are far more common.

SMILES	MITF inh	TEAD-YAP inh	GPR151 ag	FBW7 act	MITF inh conf	AS interf ctr	others
O=C(Nc1cccc(-n2cnnn2)c1)C1CCCN(Cc2ccccc2)C1 (stereo not given)	-4	2	-1	0	.	.
COC(=O)c1ccc(CN(c2ccccc2)S(=O)(=O)c2ccccc2)cc1	2	-1	0	0	.	.
CCN(CC)CCN(CC)Cc1ccccc1Cl	17	10	1	0	.	.
CCOc1ccc(N(C(C)C(=O)Nc2ccc(Cl)cc2C)S(C)(=O)=O)cc1 (stereo not given)	10	6	1	1	.	.
Cc1nc(CN2CCN(S(C)(=O)=O)CC2)cs1	-26	-17	0	0	.	.
COC(=O)C1=C(C)NC(S)=C(C#N)C1c1cccs1 (stereo not given)	20	6	-1	0	.	.
O=C(Cc1ccccc1)N1CCC(N2CCCC2)CC1	7	12	-1	0	.	.
O=[N+]([O-])c1ccccc1CN1CCSCC1	38	0	0	0	.	.
COc1ccc(CCNc2nc(Nc3nc4ccccc4n3C)nc3c2ncn3CCN2CCCC2=O)cc1	13	18	1	0	.	.
CCOC(=O)c1c(NC(=O)c2cccs2)sc(C(=O)Nc2ccccc2OC)c1C	3	-2	0	0	.	.
CC(C)N(CCNc1nc(NC2CCN(Cc3ccccc3)CC2)nc2c1ncn2C1CCCCC1)C(C)C	58*	5	-2	0	-1	11
CCOc1cc(CN2CCN(Cc3ccccc3F)CC2)ccc1OC	65*	-7	-1	0	-15	-2
COC(=O)C1=C(C(=O)OC)[C@@H]2N(Cc3ccccc3)c3ccccc3[C@@]23C[C@@H](CO)N(C(=O)NC2CCCCC2)C3=N1	-2	.	3	0	.	.
COc1ccc(C(=O)Nc2ncc(Cc3cc(Cl)ccc3Cl)s2)cc1OC	68*	-3	-1	1	-6	1
COc1cc(NC(=O)c2ccc3nc(Nc4ccc(-n5ccnc5)cc4)sc3c2)cc(OC)c1OC	57*	3	0	0	3	8
Cc1ccc(C(=O)N2CCN3C(=O)[C@@H]([C@H](C)O)NC(=O)[C@H]3C2)cc1	11	-7	-1	0	.	.
O=C1N[C@@H](Cc2ccccc2)C(=O)N2CCN(C(=O)NC3CCCCC3)C[C@H]12	76*	13	1	0	69*	-3	AS interf DR=>6.5
C/C(=N\NC(=O)c1nnn(-c2nonc2N)c1CN1CCOCC1)c1ccccc1O	2	0	1	0	.	.
CCN1CCN(CC(=O)N/N=C/c2ccc(N(C)C)cc2)CC1	52*	2	1	0	26	6
CN(Cc1ccccc1)C1CCN(Cc2ccncc2)CC1	81*	4	-1	0	3	6
CC(=O)Nc1ccc(-c2ccncc2-c2ccc(S(N)(=O)=O)cc2)cc1	55*	-1	0	0	47*	38*
CC(C)c1ccccc1OCC(O)CNC1CCN(Cc2ccccc2)C1 (stereo not given)	69*	3	-1	0	-29	7
CN1CCN(C(=S)Nc2cccc(Cl)c2)CC1	14	6	2	0	.	.
CCCC(=O)Nc1nnc(S(=O)(=O)N(CC)c2ccc(Cl)cc2)s1	6	11	0	0	.	.
O=C(c1ccccn1)N1CCN(c2ccc(-c3ccccn3)nn2)CC1	123*	-10	-1	-1	112*	101*
SMILES	MITF inh	TEAD-YAP inh	GPR151 ag	FBW7 act	MITF inh conf	AS interf ctr	others
CN(C)[C@@H]1C(=O)C(C(=O)NCN2CCCC2)=C(O)[C@@]2(O)C(=O)C3=C(O)c4c(O)cccc4[C@@](C)(O)[C@H]3C[C@@H]12	75*	-2	0	0	81*	22	AS interf DR=>6.5
O=C(c1cc2c(s1)-c1ccccc1S(=O)(=O)C2)N1CCCCCC1	3	-17	0	0	.	.
NNC(=O)/C(=C\c1ccccc1)NC(=O)c1ccccc1	-1	7	1	0	.	.
CCN1CCN(CCOc2ccc(C(C)=O)cc2)CC1	78*	0	0	0	1	16
CCCCNCCOCCOc1ccc(Cl)cc1	80*	-3	2	0	-8	-4
Cc1cc(C)nc(/N=C(\N)Nc2ccc([N+](=O)[O-])cc2C)n1	0	-1	2	0	.	.
COc1cccc(CN2CCN(Cc3ccco3)CC2)c1	76*	-9	-1	0	14	20
O=C(c1ccc(-c2ccccc2)cc1)N1CCN(Cc2cccnc2)CC1	68*	-10	1	0	19	15
CCOC(=O)c1ccc(-c2ccc(/C=C3/C(=O)NC(=O)N(Cc4ccco4)C3=O)o2)cc1	34	-61	-1	0	.	.
COc1cc(CN2CCN(Cc3ccccc3C)CC2)cc(OC)c1	80*	-3	-1	0	2	10
CCC[C@@H]1NC(=O)[C@H]2CN(C(=O)NCc3ccccc3)CCN2C1=O	75*	5	3	0	71*	-4	AS interf DR=>6.5
COCCNC(=O)CCC1CCN(C(=O)CCOc2ccccc2)CC1	-13	-4	-1	0	.	.
Clc1ccccc1CN1CCN(C2CCCCCC2)CC1	74*	-3	0	0	0	1
Brc1ccc(CN2CCN(c3ncccn3)CC2)cc1	54*	5	0	0	1	3
COc1cc(/C=C2\SC(N)=NC2=O)ccc1OC(=O)c1ccc(Cl)cc1	7	8	0	0	.	.
O=C(Cn1cnc2ccccc2c1=O)N1CCN(c2ccc(-c3ccccn3)nn2)CC1	116*	6	3	-1	112*	101*
O=C(COC(=O)c1ccc([N+](=O)[O-])cc1C(=O)OCC(=O)c1ccc(Br)cc1)c1ccc(Br)cc1	5	3	-2	0	.	.
COc1cc(N)ccc1NC(=O)CSc1ncnc2sc3c(c12)CCCC3	79*	6	1	0	8	22
CCOc1ccccc1OCCCN1CCN(CC)CC1	67*	1	0	0	9	13
CCCOc1ccc(/C(=N\O)C(C)(C)NO)cc1	-14	-23	-2	0	.	.
CCOC(=O)c1ccc(Nc2ncnc3c2cnn3C)cc1	10	-17	-1	0	.	.
O=C(Nc1ccc(-c2noc(-c3ccccc3Br)n2)cc1)c1ccco1	2	-51	1	0	.	.
CN(CCc1ccccn1)Cc1ccc2c(c1)OCO2	63*	4	0	0	8	15
Nc1ccc(OCC[n+]2ccc(CCS(=O)(=O)O)cc2)cc1	0	-8	1	0	.	.
